In PubChem BioAssay:
Values without a mark were called inactive.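 Rule for the calls, unless noted: active = cell viability at or below a set limit in both duplicate runs, the limit being the all-compound median minus 4 SD (cut at about 23% in these data, passing the limit was not always enough); inconclusive = no clear call, values can overlap the other calls; inactive = the rest.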 Records with an inconclusive call do not appear.

Experiment: viability gain of MRP-1-high H69AR cells under doxorubicin, pilot screen, MRP-1 activator project, CellTiter-Glo, duplicate (AID 807;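 active = viability increase at or above a cutoff of the median across tested compounds plus 3 SD, cut at about 8.5% in these data, passing the limit was not always enough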;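 note: compound pretreatment 18-22 h then 72 h combined with doxorubicin; 0% = doxorubicin alone and 100% = vehicle without doxorubicin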)
Conditions: H69AR viability with doxorubicin, CellTiter-Glo luminescence; at 10 µM; active compounds read high

SMILES	viability increase [%]
COc1ccccc1N1CCN(C(=O)N2CCOCC2)CC1	-1.74
O=C(CSc1nnc2ccccn12)c1ccccc1	0.47
CCOc1ccc(N(CC(=O)OC)S(=O)(=O)c2ccc(OC)c(OC)c2)cc1	-0.96
CCCCSc1nc(CCC)cc(=O)[nH]1	-1.29
O=C(CN1CCN(Cc2ccccc2F)C1=O)NCc1cccnc1	-1.65
COc1ccc(OC)c(C(=O)c2ccc(C(=O)O)cc2)c1	0.88
Cc1ccc(C)n1-n1c(C)nc2sc(-c3ccccc3)cc2c1=O	1.12
CCn1c(C(=O)N2CCC(C(=O)N3CCN(c4ccccn4)CC3)CC2)cc2sccc21	-3.83
C=CCSc1nc(N)c2c(C)c(C)sc2n1	-3.58
COc1ccc(OCCSc2nc3ccccc3n2CC(=O)O)cc1	-0.98
Cc1nnc(SCC(=O)NCc2ccccc2)s1	-1.46
Clc1ccc(SCCCCn2ccnc2)cc1	0.79
CC1(C)Oc2ccc3ccc(=O)oc3c2C(N2CCCCC2)C1O (stereo not given)	-2.43
CSCCC(N=CC1=C(O)CC(C)(C)CC1=O)C(=O)O (stereo not given)	0.34
COc1ccc(C)cc1NC(=O)C1CCN(S(=O)(=O)c2cccc3cccnc23)CC1	-2.44
CCOc1ccc(-c2nnc(SCC(=O)N3CCN(c4ccccc4)CC3)o2)cc1	-0.66
CCCOc1ccc2ccccc2c1/C=N/n1cnnc1	-5.76
O=C(Cn1cc2c(n1)CCCCC2)N1CCc2ccccc21	-2.66
CCn1cc(C(=O)N2CCOCC2)c(=O)c2cc(S(=O)(=O)N(C)C3CCCCC3)ccc21	-1.73
COCCn1c(SCC(=O)Nc2ccc3c(c2)OCCO3)nc2c(c1=O)SC(C)C2 (stereo not given)	-1.19
CC(C)CCN(C)C1CCN(S(=O)(=O)c2ccc(F)cc2)CC1	-2.68
COc1ccccc1-n1c(=O)[nH]c2c(C(N)=O)nc(-c3cccnc3)nc21	-7.14
Cn1c(/C=N/n2cnnc2)nc2ccccc21	-3.76
CN1CCN(CCCNC(=O)Cn2ncc3c4ccccc4n(C)c3c2=O)CC1	-1.44
CCOc1ccc(N(CC(=O)NCc2ccco2)S(=O)(=O)c2ccc(OC)c(OC)c2)cc1	-4.63

Experiment: growth suppression of beta-catenin knockout HCT116, pilot screen, human colon tumor cells (AID 823);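 note: 0% = wells killed by 20 µM Hyamine and 100% = untreated DMSO cell wells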
Conditions: CellTiter-Glo, 60 h, at 10 µM, active compounds read low

SMILES	viability [%]
Cc1nnc2n(-c3ccc(Cl)cc3)c(=O)c3c4c(sc3n12)CN(C)CC4	112
O=c1oc2c3c4c(cc2s1)CCCN4CCC3	101
Cc1cc(C)n2nc(SCc3nc4ccccc4[nH]3)nc2n1	91.2
Cc1cc(C)cc(N(CC(=O)Nc2cccc(C)n2)S(=O)(=O)c2c(C)noc2C)c1	73.4
COc1cccc(C2C3=C(N=C4SCC(=O)N42)c2ccccc2CC3)c1OC (stereo not given)	65.8
O=C(Cn1nc(Cc2ccncc2)c2ccccc2c1=O)N1CCN(C(=O)c2ccco2)CC1	106
O=C(Nc1c(C(=O)NCc2ccco2)cnn1-c1ccccc1)c1ccc(F)cc1	101
Cc1nc2ccc(S(=O)(=O)NC(C(=O)Nc3nccs3)C(C)C)cc2s1 (stereo not given)	101
Cn1nnnc1SCC(=O)N1CCN(c2ccccc2)CC1	93.1
COc1cc2c(cc1OC)-c1nnc(C)n1C1(CCCC1)C2	100
CS(=O)(=O)N(Cc1ccco1)CC(O)Cn1c2ccccc2c2ccccc21 (stereo not given)	72.2
COc1cccc(C2=NOC(C(=O)N3CCc4ccccc4C3)C2)c1 (stereo not given)	104
O=C(CC1Oc2ccccc2NC1=O)NCCCN1CCOCC1 (stereo not given)	108
CCOC(=O)N1CCN(C(=O)c2ccc(CS(=O)(=O)c3c(Cl)cccc3Cl)o2)CC1	107
CCn1cc(SCC(=O)Nc2cc(C)on2)c2ccccc21	92.3
COc1ccccc1N1CCN(C(=O)N2CCOCC2)CC1	95.9
O=C(CSc1nnc2ccccn12)c1ccccc1	109
CCOc1ccc(N(CC(=O)OC)S(=O)(=O)c2ccc(OC)c(OC)c2)cc1	99.9
CCCCSc1nc(CCC)cc(=O)[nH]1	99.6
O=C(CN1CCN(Cc2ccccc2F)C1=O)NCc1cccnc1	100

SMILES	viability [%]
COc1ccc(OC)c(C(=O)c2ccc(C(=O)O)cc2)c1	105
Cc1ccc(C)n1-n1c(C)nc2sc(-c3ccccc3)cc2c1=O	54.6
CCn1c(C(=O)N2CCC(C(=O)N3CCN(c4ccccn4)CC3)CC2)cc2sccc21	78.3
C=CCSc1nc(N)c2c(C)c(C)sc2n1	95.3
COc1ccc(OCCSc2nc3ccccc3n2CC(=O)O)cc1	99.6
Cc1nnc(SCC(=O)NCc2ccccc2)s1	101
Clc1ccc(SCCCCn2ccnc2)cc1	64.8
CC1(C)Oc2ccc3ccc(=O)oc3c2C(N2CCCCC2)C1O (stereo not given)	101
CSCCC(N=CC1=C(O)CC(C)(C)CC1=O)C(=O)O (stereo not given)	93.9
COc1ccc(C)cc1NC(=O)C1CCN(S(=O)(=O)c2cccc3cccnc23)CC1	95.3
CCOc1ccc(-c2nnc(SCC(=O)N3CCN(c4ccccc4)CC3)o2)cc1	102
CCCOc1ccc2ccccc2c1/C=N/n1cnnc1	92.4
O=C(Cn1cc2c(n1)CCCCC2)N1CCc2ccccc21	66.4
CCn1cc(C(=O)N2CCOCC2)c(=O)c2cc(S(=O)(=O)N(C)C3CCCCC3)ccc21	100
COCCn1c(SCC(=O)Nc2ccc3c(c2)OCCO3)nc2c(c1=O)SC(C)C2 (stereo not given)	102
CC(C)CCN(C)C1CCN(S(=O)(=O)c2ccc(F)cc2)CC1	97.6
COc1ccccc1-n1c(=O)[nH]c2c(C(N)=O)nc(-c3cccnc3)nc21	72.9
Cn1c(/C=N/n2cnnc2)nc2ccccc21	94
CN1CCN(CCCNC(=O)Cn2ncc3c4ccccc4n(C)c3c2=O)CC1	92.9
CCOc1ccc(N(CC(=O)NCc2ccco2)S(=O)(=O)c2ccc(OC)c(OC)c2)cc1	94.7
